An excerpt weighted towards active compounds, which were near 5% of everything screened.
CHT PAM: allosteric activators of human choline transporter CHT. Q9GZV3. B-score at 10 µM. 310,000 compounds, 0.49% hits. CHT-expressing cells, membrane potential dye, choline EC20; active compounds read high; LV-AA mutant CHT in HEK293 cells;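 active = initial fluorescence not abnormally high and integrated response B-score, plate-corrected, over 3 SD above library mean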
Target sequence (Q9GZV3 whole entry, looked up): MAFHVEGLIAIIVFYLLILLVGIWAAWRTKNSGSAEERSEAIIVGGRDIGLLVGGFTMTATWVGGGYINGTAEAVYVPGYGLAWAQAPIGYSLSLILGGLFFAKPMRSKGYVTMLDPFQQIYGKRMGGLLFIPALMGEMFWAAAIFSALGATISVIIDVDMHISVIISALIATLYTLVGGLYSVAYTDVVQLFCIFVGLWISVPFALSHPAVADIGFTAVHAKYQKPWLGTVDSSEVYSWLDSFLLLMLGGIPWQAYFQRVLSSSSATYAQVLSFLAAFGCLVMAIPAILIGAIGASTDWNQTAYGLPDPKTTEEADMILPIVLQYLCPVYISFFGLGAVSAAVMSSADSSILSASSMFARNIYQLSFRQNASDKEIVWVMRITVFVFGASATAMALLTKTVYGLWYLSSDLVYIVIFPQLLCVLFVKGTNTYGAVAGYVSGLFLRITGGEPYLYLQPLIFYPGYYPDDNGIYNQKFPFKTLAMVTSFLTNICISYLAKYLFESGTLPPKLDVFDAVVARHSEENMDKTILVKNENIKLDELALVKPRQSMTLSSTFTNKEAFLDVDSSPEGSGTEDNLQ
ALR inh: blocks human ALR sulfhydryl oxidase activity; P55789; purified ALR, DTT oxidation, H2O2 HRP-luminol luminescence; inhibition, % (test concentration not listed); 290,000 compounds, 3.8% hits; AID 485317;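 active = mean replicate inhibition above about 79%, with every replicate also reaching it, limit read from the data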
AI-2 QS modul: Vibrio harveyi AI-2 quorum sensing modulation; Vibrio harveyi JMH597 AI-2 luminescence/OD600 ratio, 9 h; active compounds read low; strain lacks LuxN and CqsS sensors; 0 = neutral-control median; activity change, % at 7.5 µM; 300,000 compounds, 0.4% hits; AID 2094; in the data active = activity change below about -75%, passing the limit was not always enough;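 also: luminescence divided by OD600 gain over 9 h not by final OD600 alone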
PREPL inhibitor: inhibits the human prolyl oligopeptidase-like enzyme; recombinant PREPL, fluorescence polarization activity-based probe; inhibition, % at 5.96 µM; 320,000 compounds, 0.68% hits; in the data active = inhibition above about 43%;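 also: 0% = enzyme with DMSO and 100% = wells lacking enzyme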
CHT block: inhibits the human high affinity choline transporter; 310,000 compounds, 0.86% hits; B-score at 10 µM; CHT-expressing cells, membrane potential dye, choline response; active compounds read low; Q9GZV3; AID 488975;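 active = B-score over 3 SD under the library average, and starting fluorescence ratio not unusually high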;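 also: choline stimulus applied at its EC90 after an EC20 pre-addition; B-score computed on integrated fluorescence ratio after choline addition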
CHT inh conf: human CHT inhibition, confirmatory screen; shares compounds with CHT block; CHT-expressing cells, choline membrane potential dye; LV-to-AA substituted CHT, HEK293 cells; CHT activity remaining % of control (active compounds read low), % at 10 µM; 2,400 compounds, 70% hits; AID 493221;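 active = choline transporter activity left, mean of duplicates at 10 µM, below buffer-only control mean minus 3 SD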;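 also: depolarization triggered by choline at its EC90 following an EC20 pre-addition; 0% = hemicholinium-3 full block and 100% = buffer-only control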
HEK293 MPD ctr: CHT inhibitor counter-screen hit in parental HEK293 cells; membrane potential dye, choline response; active = decrease or increase beyond buffer ±3SD; 2,400 compounds, 4% hits; shares compounds with CHT block; membrane potential ratio readout (active if shifted either direction beyond buffer ±3SD; no single direction) at 10 µM;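 also: parental cells lack the transporter so any hit is non-specific; ratio is peak minus trough fluorescence over baseline after EC90 choline challenge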
* marks the source's active call; other numbers are inactive results; i = inactive; x = not tested or not shown.

SMILES | CHT PAM | ALR inh | AI-2 QS modul | PREPL inhibitor | CHT block | CHT inh conf | HEK293 MPD ctr
COc1cccc(CNc2ccc(N3CCCCC3)cc2)c1OC | i | 96.5* | x | -9.7 | -14.5* | 12.2%* | i
COc1ccc(Nc2nc(C)c(-c3ccccc3)s2)cc1 | i | 60.8 | x | 18.4 | -8.48* | i | i
COCCNC(=O)C(=O)NNC(=O)CCc1ccccc1 | i | x | 12.1 | -4.0 | -5.48* | i | i
O=C(Nc1c(C(=O)N2CCC(N3CCCCC3)CC2)oc2ccccc12)c1ccc(F)cc1 | i | -3.4 | 10.7 | -10.2 | -13.1* | 0.9%* | i
O=C(NCCO)C(=O)Nc1cc2c3c(c1)CC(=O)N3CCC2 | i | x | 5.6 | 23.1 | i | x | x
COCCNC(=O)Cn1nc(-c2ccccc2F)ccc1=O | x | x | -3.6 | x | x | x | x
O=C(OCc1nc2ccsc2c(=O)[nH]1)c1ccc(Cl)s1 | i | -5.5 | -11.7 | -2.9 | -11.4* | 5.9%* | i
Cc1ccc(C(=O)O/N=C(\N)c2cccc([N+](=O)[O-])c2)cc1 | i | 49.3 | 1.0 | 14.3 | i | x | x
O=C(CN1CCOCC1)Nc1nc(-c2ccccc2Cl)cs1 | i | -9.5 | 0.8 | 11.5 | i | x | x
CC(=O)c1ccc(N2CCN(C(=O)C3CCCN(c4ncnc5c4nc4n5CCCCC4)C3)CC2)cc1 (stereo unspecified) | i | -2.7 | 16.5 | 4.6 | -5.89* | 31.6%* | i
Cc1ccc(S(=O)(=O)N2CCCCC2)cc1NC(=O)CSc1nncn1-c1ccccc1 | i | -3.0 | -2.8 | 5.3 | -6.14* | 40.8%* | i
Cc1nnc(SCC(=O)NCC2COc3ccccc3O2)s1 (stereo unspecified) | x | -0.4 | x | -1.1 | x | x | x
Cc1cc(/C=N/NC(=O)C(=O)N2CCCC2)c(C)n1-c1cccc(Br)c1 | i | 5.7 | 26.4 | 6.9 | -7.39* | 58.0%* | i
CCOC(=O)C1CCN(C(=O)c2ccc(OC3CCN(C(=O)COC)CC3)cc2)CC1 | x | x | 15.3 | x | x | x | x
Cc1ccc(OCC(=O)N2CC(C)CC(C)C2)c([N+](=O)[O-])n1 (stereo unspecified) | x | -10.0 | x | 8.3 | x | x | x
Oc1ccc(NCc2ccc(OCc3ccccc3)cc2)cc1 | i | 48.7 | 10.8 | x | i | x | x
CC1(c2ccccc2)NC(=O)N(CC(=O)N2CCN(S(=O)(=O)c3cccc([N+](=O)[O-])c3)CC2)C1=O (stereo unspecified) | i | -8.9 | 10.9 | 6.4 | i | x | x
CC1(C)CC(=O)/C(=C(\O)CCCN2C(=O)c3ccccc3C2=O)C(=NCC(=O)O)C1 | i | -9.0 | 9.3 | 5.2 | -5.41* | i | i
CCOc1ccccc1C(=O)NC(C)c1ccc2c(c1)OCO2 (stereo unspecified) | i | 0.6 | 4.5 | 5.1 | -6.36* | 46.3%* | i
C=CC(=O)N=c1sc2ccccc2n1-c1ccccc1 | i | 19.7 | 25.4 | 9.7 | -6.17* | 37.2%* | i
COCC(=O)Nc1ccccc1-c1ccccc1 | i | -9.9 | 15.8 | 11.0 | i | x | x
Cc1oc(-c2ccc(Cl)cc2)nc1CN1CCC(C(=O)NCCCN2CCCC2=O)CC1 | i | -1.9 | 20.3 | 30.4 | i | x | x
COc1ccccc1C(=O)NCC(=O)NNC(=O)C1COc2ccccc2O1 (stereo unspecified) | i | 2.5 | 12.4 | 2.5 | i | x | x
COc1cccc(NC(=O)c2nc(S(C)(=O)=O)ncc2Cl)c1 | i | x | -3.0 | -7.6 | -6.85* | 36.0%* | i
O=C1c2ccccc2C(=O)N1CCCCSc1nnc2c(Cl)cc(Cl)cn12 | i | -7.6 | 22.3 | -9.0 | -5.39* | i | i
SMILES | CHT PAM | ALR inh | AI-2 QS modul | PREPL inhibitor | CHT block | CHT inh conf | HEK293 MPD ctr
Cc1ccc(OCC(=O)Nc2ccc(CN3CCOCC3)cc2)cc1 | i | 0.5 | 23.7 | 14.7 | i | x | x
O=C(CCCN1C(=O)/C(=C/c2ccccc2)SC1=S)N1CCOCC1 | i | x | 27.6 | 25.4 | -5.64* | i | i
O=C(NNC1=C(C(=O)C(F)(F)F)CCC1)c1ccc(Cl)cc1 | i | 9.5 | 59.5 | -9.6 | -5.05* | 40.1%* | i
Cn1c(SCC(=O)Nc2ccccc2C(F)(F)F)nc2c(c1=O)SCC2 | i | 30.8 | 7.5 | 7.5 | i | x | x
CN(CCO)c1cc(NCCCN2CCC(Cc3ccccc3)CC2)c2nonc2c1[N+](=O)[O-] | i | -8.6 | 18.1 | 38.1 | i | x | x
O=C(N/N=C/c1ccccc1)c1ccc(N2CCCC2=O)cc1 | i | -0.5 | 19.3 | 5.2 | i | x | x
CCCn1c(SCC(=O)Nc2ccccc2OC)nnc1-c1ccco1 | i | x | 3.3 | -12.4 | i | x | x
CCOC(=O)c1sc(=S)n(CC)c1NC(=O)C1CC1 | i | -3.8 | 25.7 | 11.5 | -6.15* | 71.0%* | i
COC(=O)CSc1nc(C)cc(Oc2ccccc2)n1 | i | -4.6 | 18.7 | 8.8 | i | x | x
O=C(CCCC(=O)NNC(=O)Nc1ccccc1)NNC(=O)Nc1ccccc1 | i | -1.3 | 18.3 | 17.1 | i | x | x
CC(C)CNS(=O)(=O)c1ccc(CCC(=O)N2CCN(Cc3ccc4c(c3)OCO4)CC2)cc1 | i | -13.8 | 20.8 | 9.1 | -5.55* | 61.8%* | i
O=[N+]([O-])c1cccc(CSc2nnc3ccccn23)c1 | i | -6.8 | 17.3 | 13.2 | i | 67.3%* | i
CCc1ccccc1NS(=O)(=O)c1ccc2[nH]cc(C(=O)NCC3CCCO3)c(=O)c2c1 (stereo unspecified) | i | -3.8 | 0.4 | 7.8 | i | x | x
c1ccc(CN2CCC(Nc3nc(-c4ccccc4)nc4ccccc34)CC2)cc1 | i | -21.9 | 10.8 | -23.6 | -6.26* | i | i
O=C(C1CCCN(c2ncnc3c2nc2n3CCCCC2)C1)N1CCN(c2ccc(Cl)cc2)CC1 (stereo unspecified) | i | 0.5 | 22.7 | -5.2 | -7.8* | 40.5%* | i
CCOC(=O)c1ccc(NC(=O)CCc2ccc(CC)o2)cc1 | i | 12.8 | -14.2 | 7.0 | i | x | x
CN1CCN(Cc2ccc(Sc3ccc(Cl)cc3)c([N+](=O)[O-])c2)CC1 | i | -0.6 | 0.5 | 26.1 | -5.07* | 61.1%* | i
CCOc1ccc(NC(=O)Cn2nnc(C(=O)NCc3cccs3)c2N)cc1 | i | -9.5 | -7.9 | -1.4 | i | x | x

Screening data deposited in PubChem BioAssay by several laboratories.
